Over roughly 33,000 sequences, “E-score (-0.5 to 0.5)” has its median near -0.04; the highest 2% begin near 0.36. The sample as a whole holds a higher share of the highest values than the screen did.
Molecular target: T1, Hmlalpha2 (UniProt P0CY09)
T1 sequence: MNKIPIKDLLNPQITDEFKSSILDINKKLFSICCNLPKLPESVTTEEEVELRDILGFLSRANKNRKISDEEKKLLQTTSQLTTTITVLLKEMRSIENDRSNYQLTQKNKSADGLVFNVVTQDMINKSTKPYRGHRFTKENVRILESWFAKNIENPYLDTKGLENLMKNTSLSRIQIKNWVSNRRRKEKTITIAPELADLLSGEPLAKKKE
Experiment: PBM E-score (8-mer binding enrichment) (E-score (-0.5 to 0.5)); higher = stronger / more preferred TF binding
Conditions: protein concentration: 200 nM; construct: GST-full length
Method: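 Universal 'all 10-mer' protein binding microarrays (Agilent AMADID 015681) probed with GST-tagged S. cerevisiae TFs (full-length or DBD) made by in vitro transcription/translation (PURExpress), about 100-200 nM. Bound TF was detected with fluorescent anti-GST. Each ungapped 8-mer (which stands for itself and its reverse complement) is scored by the PBM enrichment score (E-score), a modified Wilcoxon-Mann-Whitney statistic from -0.5 to +0.5, computed with the Universal PBM Analysis Suite. Scale: above 0.35 generally sequence-specific binding.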

Row | Sequence | PBM E-score
1 | GTGTAAAC | 0.474
2 | ATGGTCAC | -0.0853
3 | CACTACAG | 0.126
4 | GCTGTAAA | 0.336
5 | GTAACACA | 0.324
6 | AATTAGAA | 0.0299
7 | AGCATAGC | 0.0169
8 | AGGTAAGA | -0.0177
9 | CATACACC | -0.076
10 | TGCGTAAA | 0.441
11 | TCCCAGGA | -0.361
12 | GATACATA | 0.32
13 | ATAGTTCG | 0.0279
14 | ATATTACA | 0.439
15 | ATGTAACC | 0.304
16 | CCAGGCAG | -0.272
17 | GCGTGTAC | 0.427
18 | GGTAATTA | 0.25
19 | AACACATA | 0.39
20 | GTTCAACA | 0.367
21 | CCACGGTC | -0.326
22 | ATTCTACA | 0.371
23 | CCTACACG | 0.393
24 | GGGTAAAA | 0.185
25 | CTCCTCGC | -0.164

Row | Sequence | PBM E-score
26 | CATGTTAC | 0.41
27 | ATACGTAA | 0.379
28 | AACCCTGG | -0.204
29 | CCTTGATC | -0.0105
30 | CCTGTACA | 0.304
31 | GTGCATGA | 0.0341
32 | GGTCTATA | 0.121
33 | ATGTCGGA | 0.0661
34 | ACGTTAAC | 0.281
35 | CACGTTAG | 0.113
36 | GACTTGGC | -0.347
37 | TTACCCAA | 0.02
38 | AATACAGG | 0.2
39 | ACGATGTC | 0.0103
40 | CGCTTACA | 0.287
41 | GGCCAGCC | -0.192
42 | ATGTTGAA | 0.395
43 | GGGATGTA | 0.328
44 | TAAGCGCA | 0.0443
45 | GAATGTCA | 0.0786
46 | CGATTTTA | 0.081
47 | AAACATGC | 0.37
48 | CACATAAC | 0.242
49 | AAACATCA | 0.278
50 | TACACGAA | 0.456

Row | Sequence | PBM E-score
51 | GTATGTAA | 0.477
52 | CGCATAGC | -0.0965
53 | AGTGCACC | -0.2
54 | AATTACAA | 0.436
55 | AGGTAAAT | 0.24
56 | ATGTAAAC | 0.483
57 | AACACGTT | 0.403
58 | AACATGCG | 0.399
59 | CTTTGTAC | 0.2
60 | ATGCTGCA | 0.0587
61 | GCGCACAC | -0.189
62 | GGATGTAC | 0.225
63 | CAAGAATG | -0.0486
64 | CACAAACG | 0.241
65 | CGAAGAAG | -0.0393
66 | ATGTGTGC | -0.0456
67 | CTCCCATC | -0.242
68 | ACACCCAG | 0.0143
69 | TAGTGTCA | 0.0999
70 | GCGCGTAA | 0.416
71 | CATGTGTA | 0.427
72 | GGTGTAAA | 0.351
73 | CCATGTGC | 0.0482
74 | TTTCGAAA | 0.0465
75 | AGGAGAGG | -0.277

Row | Sequence | PBM E-score
76 | ACACCGCG | 0.15
77 | CGGTGCGA | -0.141
78 | CTAACAAG | 0.175
79 | GGGCACTA | -0.105
80 | ACAACACC | 0.182
81 | CCTTTACA | 0.448
82 | CTGCCAGA | -0.232
83 | CATCTACA | 0.338
84 | GTGCTCAA | 0.197
85 | GGTATACA | 0.254
86 | ACACAGCA | 0.358
87 | ATTACAGG | 0.352
88 | AATGCTCG | 0.0169
89 | AACACATG | 0.363
90 | ACGTGTTC | 0.211
91 | CTTGGCAA | -0.143
92 | GGTTGAAC | 0.081
93 | ATGATGTA | 0.358
94 | CAACTAAA | 0.176
95 | CCTATGAA | -0.065
96 | GACATGTC | 0.327
97 | ATTATGTA | 0.415
98 | CATGTACA | 0.458
99 | CTGTAATC | 0.243
100 | ACTATGTA | 0.444

Row | Sequence | PBM E-score
101 | CCCGGTGA | -0.242
102 | TCACACCA | -0.0124
103 | CTGTGTGA | 0.247
104 | ACCAGAAT | 0.0511
105 | AGACTCGA | -0.211
106 | AGTATGTG | 0.115
107 | ATTTACTC | 0.301
108 | ACCGCTGG | -0.228
109 | CTGTTACA | 0.281
110 | CCGCGTTA | 0.336
111 | AAATCTCA | -0.0212
112 | CTAGGCGC | -0.158
113 | CAATTACA | 0.445
114 | AAGTAAAA | 0.121
115 | AGGGCCCA | -0.239
116 | GTTTTATA | 0.144
117 | AATACGTA | 0.317
118 | ACTACGCT | 0.106
119 | TGCACGAA | 0.122
120 | TACGTTAA | 0.325
121 | TAACACAA | 0.43
122 | AGATTTGC | -0.0168
123 | CTCCTAAG | -0.115
124 | AGACACGG | 0.228
125 | GATTAAAC | 0.155

Row | Sequence | PBM E-score
126 | GAGAATAC | 0.242
127 | GGAAACAC | 0.119
128 | ACATATTA | 0.389
129 | AGATGTAG | 0.094
130 | AAGGGCTC | -0.21
131 | CCCAGAAA | -0.0348
132 | GCGATGAA | 0.0458
133 | AAGAACCG | 0.117
134 | CACCGCTA | -0.0146
135 | ATATGTTG | 0.346
136 | CTTTTGCA | 0.105
137 | GTAAAAAA | 0.286
138 | CCACGTAA | 0.33
139 | CATTAACC | 0.128
140 | GAGCTATA | -0.0673
141 | AATCATGT | 0.409
142 | AGACATGC | 0.171
143 | ACCTATGC | -0.0222
144 | AATGTTAC | 0.269
145 | CTACAGAG | 0.184
146 | CATTCTCG | -0.0595
147 | CAAGATGA | -0.0169
148 | TATTAATA | 0.173
149 | TCCAACAA | 0.264
150 | ACTTCTTC | 0.0141

Row | Sequence | PBM E-score
151 | ATAAACAC | 0.365
152 | ACTTTGAC | 0.231
153 | CACAGATC | -0.0314
154 | CAAAGGTC | -0.233
155 | CCCCATTC | -0.266
156 | ATGTAATC | 0.478
157 | ATTGTATA | 0.171
158 | CCTTCACA | 0.0306
159 | GGTAAGAA | -0.0659
160 | CCGGCGGA | -0.234
161 | AGACGCCT | -0.0767
162 | CTCACACC | -0.254
163 | ATACATGC | 0.427
164 | ATCACACA | 0.228
165 | CCTCAGCG | -0.255
166 | TGATGCAA | 0.0282
167 | AATCTACA | 0.438
168 | CACTACAC | 0.394
169 | ACACGTCG | 0.302
170 | GGGCGTAA | 0.0836
171 | GTGTACAC | 0.415
172 | CCGATTAC | 0.216
173 | ACACGAGG | 0.292
174 | CTTATGTC | 0.117
175 | ATAAGCAG | -0.00191

From the supplement of paper PMC3334620
